# Source: PubChem BioAssay (NCI)
# The panel holds about 79,000 compounds, 15% with a hit somewhere; the sample as a whole holds those more often. Unmarked numbers belong to inactive results. Active and inactive are the calls of the source. Cut-off read from the data, not from the text of the source: active = growth inhibition above about 70%; inactive = the rest.
# Columns and labels:
# [1] = NCI Yeast Anticancer Drug Screen. Data for the rad50 strain (AID 155);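 note: 0% = growth of vehicle-only cultures of the same strain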; conditions: S. cerevisiae rad50 strain growth inhibition; at 50.0 µM; hits give high values
# How it was run: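 DNA repair mutant yeast, compound exposure, growth read-out; inhibition is taken relative to vehicle.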
# [2] = NCI Yeast Anticancer Drug Screen. Data for the mec2-1 strain (AID 157); conditions: S. cerevisiae mec2-1 strain, at 50.0 µM, hits give high values
# How it was run: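 Strain: mec2-1 (DNA repair/cell cycle alteration). Compound exposure, then growth measured; inhibition expressed relative to vehicle.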
# [3] = NCI Yeast Anticancer Drug Screen. Data for the sgs1 mgt1 strain (AID 161);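 note: 0% = growth of cultures given vehicle only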; conditions: S. cerevisiae sgs1 mgt1 strain, at 50.0 µM, hits give high values
# How it was run: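 Genetically altered yeast, compound exposure, growth inhibition relative to vehicle.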
# [4] = NCI Yeast Anticancer Drug Screen. Data for the cln2 rad14 strain (AID 165);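 note: 0% = growth equal to vehicle treated cultures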; conditions: S. cerevisiae cln2 rad14 strain, at 50.0 µM, hits give high values
# How it was run: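 Compounds are applied to the cln2 rad14 yeast strain, and growth is then compared with that of vehicle-treated cultures to give inhibition.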
# [5] = NCI Yeast Anticancer Drug Screen. Data for the bub3 strain (AID 167); conditions: S. cerevisiae bub3 mutant strain, at 50.0 µM, hits give high values
# How it was run: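 In this screen, a yeast mutant lacking normal mitotic checkpoint function is challenged with compound. Relative growth versus vehicle gives the inhibition value.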
# [6] = NCI Yeast Anticancer Drug Screen. Data for the mlh1 rad18 strain (AID 175); conditions: S. cerevisiae mlh1 rad18 strain growth inhibition; at 50.0 µM; hits give high values
# How it was run: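 Read-out is yeast growth inhibition, calculated against vehicle-only controls. The compound was applied to a strain engineered with DNA damage repair alterations.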
Structure (SMILES),growth inhibition [1],growth inhibition [2],growth inhibition [3],growth inhibition [4],growth inhibition [5],growth inhibition [6]
CC(=O)Nc1cccc(/C=C/c2ccc([N+](=O)[O-])cc2)c1,52.8%,42.6%,53%,32.5%,46.4%,89.2% (active)
Cc1cccc(N=C(Nc2cccc(C)n2)Nc2cccc(C)n2)n1,31.3%,15.8%,35.6%,36.9%,25.9%,31.1%
CC(CCC(=O)O)[C@H]1CCC2[C@H]3C(CC(=O)[C@@]21C)[C@@]1(C)CCC(O)C[C@H]1C[C@@H]3O (some centres undefined),-7.75%,-7.7%,5.9%,-29.4%,-17.1%,-11.7%
CCOC(=O)C(CCSC)(CCN(C)Cc1ccccc1)C(=O)OCC,-23.1%,-3.05%,-6.9%,-0.9%,8.85%,-3.3%
CONC(CC(=O)c1ccccc1)c1ccccc1 (centres undefined),23.4%,6.95%,5.75%,2.7%,14.2%,5.65%
Cc1ccc(C(=O)Nc2c(C)cccc2C)cc1,3.45%,-40.7%,13.5%,3.65%,-4.7%,-5.95%
Oc1cc2c(cc1C(c1ccc(Cl)cc1)N1CCCCC1)OCO2 (centres undefined),9.65%,-1.6%,1.25%,-6.4%,11.1%,5.75%
CSc1n[nH]c(NC(=O)c2ccccc2Br)n1,4.2%,-0.9%,29.4%,-19.6%,3.65%,30.5%
CON[N+]([O-])=NC(C)C,27.6%,6.3%,21.6%,11.5%,17%,21.8%
Cc1cc2cc3c(C)cc(=O)oc3c(C)c2o1,-35.1%,-37.1%,-28.4%,-8.35%,-10.5%,-17.6%
N#CCC(=O)NCc1ccncc1,-13.8%,-50.4%,-24.7%,7.85%,-41%,-13.1%
CCCCCCCCCCCCCCCCCCCCOC1OC(COC(C)=O)C(OC(C)=O)C(OC(C)=O)C1OC(C)=O (centres undefined),-21.3%,-14.2%,-16.9%,12%,-5.7%,-20.4%
CC(=O)/C(C)=C\C=C(\C)C(C)=O,-7.2%,-11.5%,-16.2%,-84.5%,-0.45%,-4.7%
CC(C)c1ccc(C(C)C)c(Cl)c1,43.7%,13.9%,16.4%,7.95%,-12.6%,12.5%
CN1C2CCC1C1N=NN(c3cc(C(F)(F)F)cc(C(F)(F)F)c3)C1(N1CCOCC1)C2 (centres undefined),-20.9%,-9.6%,-27.7%,0.35%,-11.9%,-21.8%
Nc1nc(SCc2ccccc2)c2ncn(Cc3ccccc3)c2n1,5.75%,-7.55%,-15.1%,10.5%,-2.9%,9.55%
N#CC(C#N)SCc1ccccc1,17.1%,2.25%,-5.4%,6.25%,9.3%,17.8%
COc1ccc2c(c1)Cc1cc(N=[N+]([O-])c3ccc4c(c3)Cc3cc(OC)ccc3-4)ccc1-2,8.65%,1.35%,-17.9%,-80%,47.5%,9.85%
O=C(NCCCl)Nc1[nH]c(=O)ncc1Cl,-12.2%,-13.2%,-16.5%,-30.6%,-12.4%,-3.15%
CCCNC1=C(C(=O)OCC)C(=O)CO1,-12.4%,-20.7%,3.55%,15.6%,-2.4%,0.1%

Structure (SMILES),growth inhibition [1],growth inhibition [2],growth inhibition [3],growth inhibition [4],growth inhibition [5],growth inhibition [6]
CC1(C)CN(CCO)C(C)(C)CN1,30.6%,16.3%,14.9%,15.8%,-19.8%,2.5%
Fc1ccc(NC(=S)Nc2ccccn2)cc1,4.05%,-6.4%,-4.25%,-59.5%,6.05%,19.9%
O=C1OC(c2ccc(Cl)cc2)=C/C1=C/c1ccccc1O,-15.8%,4.75%,-1.15%,-47.7%,-0.65%,5.05%
CC(C)Cc1cn(O)c2nc(=N)nc(N)c-2n1,4.95%,-5.6%,-1.7%,-13.6%,5.8%,4%
Nc1nc(SCCc2ccccc2)nc2nc3c(c(-c4ccccc4)c12)CCCC3,-23.3%,-10.6%,-3.2%,2.35%,0.05%,5.1%
Nc1ccc(-c2ccc(N=C(/C=N/O)NO)cc2)cc1,-7.05%,-4.25%,2.4%,-46%,12.2%,-2.15%
C1CC2(C34CCC(CC3)C4)CCC1C2,-5.15%,1.45%,14.2%,7.55%,7.1%,-2.6%
COc1ccc(/C(=N/NS(=O)(=O)c2ccc([N+](=O)[O-])cc2)C2COC(=O)C2)cc1OC (centres undefined),6.15%,-9%,3.25%,-13.4%,14%,2.25%
OC1CC2CCCCC2CC1c1ccccc1 (centres undefined),14.1%,3.1%,-15.3%,-0.05%,27.4%,33.5%
c1ccc(-c2nc3cc4ccccc4cc3nc2-c2ccccc2)cc1,-17.4%,-12.6%,-4.9%,-35.6%,-25.9%,-18.6%
COC(=O)CCc1c(C)[nH]c(C(=O)OC(C)(C)C)c1C,-9.45%,9.3%,-10.9%,14.9%,-4.05%,-3.05%
COc1ccc(C(=O)N/N=C/c2ccccc2)cc1,8.3%,-10.8%,-7.7%,6.85%,2.6%,-18.1%
Cc1nc2ccccc2c(=O)n1NC(=S)Nc1ccc(Cl)cc1,3.6%,-31.2%,4.25%,-23.6%,-18.4%,-14.9%
[O-]c1c2c(nn1-c1ccc(Cl)cc1)c1ccccc1c[n+]2Cc1ccccc1,-6.1%,-20.6%,-11.2%,-2.5%,11.4%,-16.2%
O=S(=O)(c1ccccc1)C1CCCCC1I (centres undefined),45.9%,3.5%,21.4%,-30.5%,23.7%,18.8%
CSC1=NC=C(C#N)C2=NC(c3ccc(Cl)cc3)NN12 (centres undefined),1.95%,2%,17.2%,16.3%,15.8%,14.7%
Cc1ccc2oc(=O)c3c(O)c4cccc(OC5OC(C)C6O[C@@H](c7ccccc7)OC6C5OC5OC(C)C(O)C(O)C5O)c4c4oc(=O)c1c2c34 (some centres undefined),87.2% (active),89.7% (active),91.5% (active),83.6% (active),89.7% (active),75.4% (active)
O=C(O)COc1ccc2ccccc2c1 (tested in a mixture with another compound),-36%,-19.9%,-26.3%,-37.7%,-0.1%,-5.65%
COc1ccc2cc(NC(=O)N/N=C\c3ccc([N+](=O)[O-])cc3)ccc2c1,27.1%,7.35%,19.2%,-8.3%,12.9%,27.4%
